# This is a sample that favours compounds with a hit; in the whole collection about 3.6% have one here.
# Mm-Cpn inhibitor – inhibitors of Methanococcus maripaludis chaperonin TRiC (MmCpn) | actives 0.031% (n = 330,000) | Potency, µM (highest dose often 76.9 µM), without a hit: at the highest dose activity, negative = inhibition, hits mostly inhibitors | purified Mm-Cpn ATPase, ADP Transcreener TR-FRET; further: on the % scale 0 is the no-effect control and ±100 the full control effect; nearly all actives have a fitted effect of over 80% in size
#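 ATPase read-out: TR-FRET ADP immunoassay (anti-ADP Eu cryptate vs ADP-d2), ex 320 nm, em 590/665 nm; signal drops as ADP forms. Enzyme 25 nM, ATP 10 uM, 30 min at 37°C after 10 min compound preincubation.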
# FUS suppressor – FUS proteinopathy suppression in yeast; S. cerevisiae FUS-expressing, growth rescue, OD600, 24 h; Potency, µM (top dose mostly 76.6 µM), usual class: activators; actives 0.24% (n = 390,000);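 further: plate controls were DMSO vehicle for no effect and reference control for full effect; nearly all actives have a fitted effect of over 55% in size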
#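 Toxicity suppression screen in FUS-yeast. Cells induced with 2% galactose, starting OD 0.005, treated 24hr at 30C with compounds at multiple final concentrations; growth by OD600.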
# ClpP mod – qHTS Assay for Activators of ClpP; purified B. subtilis ClpP, FRET peptide cleavage, 20 min; actives 1.9% (n = 340,000); Potency, µM (titrated, usually from 57.5 µM), for the others: top-dose activity change, negative = active; ATP-dependent Clp protease proteolytic subunit (Bacillus subtilis (strain 168)), P80244; active means well fitted falling curve with a large enough effect; inconclusive means small, poorly fitted or top-dose-only effect; inactive means no such curve, though single readings can be large or run the other way; further: the source files actives as falling curves though it sought activators and does not explain the sign; nearly all actives have a fitted effect of over 65% in size
#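 FRET quenching reversal measured ClpP activation: 10 microg/mL B. subtilis ClpP at pH 8 with the FRET-FV decapeptide, read at 430 nm after 320 nm excitation. The 20-min minus 0-min signal was scaled between DMSO/no-enzyme wells and ADEP (5.8 microM final).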
# Abeta yeast res – compounds reversing amyloid beta toxicity in yeast; yeast expressing A-beta42, growth rescue, OD600, 48 h; response scale: 0% DMSO, 100% iron-clioquinol control; Potency, µM (highest dose often 46.1 µM), usual class: activators; actives 0.063% (n = 410,000); further: nearly all actives have a fitted effect of over 55% in size
#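 Growth rescue measured by 600 nm absorbance after 48 h yeast culture at 30 C with compound. Values normalized between DMSO and an equimolar ferric chloride plus clioquinol control.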
# TDP-43 yeast inh – rescues yeast growth from TDP-43 toxicity. TDP-43 expressing yeast growth rescue, BacTiter-Glo, 24 h. Potency, µM (highest dose often 46.1 µM), for inactives: at the top dose growth rescue (activation), most hits filed as activators. actives 1.8% (n = 410,000). AID 652104; further: % of control where 0% means no effect; nearly all actives have a fitted effect of over 50% in size
#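 Readout is BacTiter-Glo luminescence of cell growth, so inhibitors register as activators. TDP-43-expressing yeast at OD600=0.02 in galactose medium, after raffinose pregrowth to mid-log, were incubated with compound for 24 hr at 30 deg C.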
# aSyn yeast inh – alpha-synuclein toxicity inhibition in yeast; Yeast expressing alpha-synuclein, growth rescue, BacTiter-Glo, 24 h; Potency, µM (highest dose often 46.1 µM), for inactives: at the highest dose growth rescue (activation), usual class: activators; actives 0.14% (n = 370,000); further: % of control where 0% means no effect; nearly all actives have a fitted effect of over 65% in size
#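 Screening used galactose-induced yeast with toxic alpha-synuclein levels, exposed to compound for 24 hr at 30 deg C. Cell growth, read with BacTiter-Glo luminescence, gave the measured signal.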
# * hit, by the source's call; i = inactive; u = inconclusive; x = no result given; [ ] = another dose, or the depositor's remark. Unless noted, the call rests on the fitted dose curve; in most records, active means well fitted curve in the direction sought with a large enough effect; inconclusive means small, poorly fitted or top-dose-only effect, or another doubt; inactive means no such curve, though single readings can be large; an effect the other way counts as inactive or inconclusive. Potency means the concentration at half of the fitted maximal effect.
SMILES,Mm-Cpn inhibitor,FUS suppressor,ClpP mod,Abeta yeast res,TDP-43 yeast inh,aSyn yeast inh
COc1cccc2c1Oc1ncccc1N(c1ccc(C(=O)NCc3ccccc3C)s1)C2,x,i,31.6µM*,i,21.5%,x
O=C(CSc1ccccc1)Nc1nccs1,3.0%,i,x,i,-16.2%,-5.8%
O=C(CSc1nnc(-c2ccco2)o1)c1ccc([N+](=O)[O-])cc1,-3.4%,i,0.2%,i,3.1%,-2.7%
Cc1cc(NC(=O)c2ccoc2C)ccc1Br,-0.5%,i,0.9%,i,11.2µM*,-37.8%
COc1ccc(C2=CC(=O)C[C@H](c3ccc(OC)c(OC)c3)C2)cn1,-0.8%,i,-1.6%,i,u,6.0%
CC1(C)Cc2c(cnn2-c2ccccc2)C(=O)/C1=N\NC(=O)c1ccncc1,x,i,-2.0%,i,-22.5%,-1.6%
COc1ccc(CC(=O)Nc2cccc(SC)c2)cc1,1.4%,x,0.7%,i,12.6µM*,0.1%
Cc1noc2ncnc(Nc3ccc(F)cc3)c12,x,i,-3.5%,i,u,x
Cc1ccc(C(=O)NC(=S)NCc2ccccc2)cc1,1.0%,i,0.0%,u,15.8µM*,-8.6%
O=C(CSc1cccc[n+]1[O-])N1CCCCCC1,0.2%,i,-1.8%,i,9.3%,0.1%
COc1cc2c(cc1NC(=O)c1ccc3c(c1)OCO3)oc1ccccc12,-1.1%,i,31.6µM*,i,-12.2%,-2.2%
O=C(N/N=C/c1cccc2cccnc12)c1ccccc1O,0.2%,i,1.2%,u,-14.1%,22.4µM*
C#CCSc1nncn1C(=O)/C=C/c1ccccc1,-2.7%,i,-0.9%,i,-16.2%,12.6µM*
COc1ccc(NC(=O)COC(=O)c2cc(SC)ccc2Cl)c(OC)c1,-5.3%,i,-0.3%,i,0.0%,8.0%
O=C1CC(c2ccco2)CC2=C1C(c1ccc(O)cc1)n1nc(C(F)(F)F)nc1N2 (stereo not drawn),x,x,x,x,x,-1.2%
COc1cc(Nc2nc3c(S(=O)(=O)c4ccccc4)nnn3c3ccc(Cl)cc23)cc(OC)c1,x,i,-20.2%,i,-12.9%,x
O=C(CCc1c[nH]c2ccccc12)OCc1ccc(Br)cc1,2.4%,i,-3.7%,i,12.6µM*,3.3%
CCN(CC)CCCNC(=O)c1oc2c(c1C)-c1nn(Cc3ccc(Cl)cc3)cc1CC2,x,u,15.8µM*,i,4.6%,x
COc1ccc(S(=O)(=O)NCCc2sc(-c3cccc(C)c3)nc2C)cc1,x,i,4.2%,i,u,u
COc1ccc2nc(/N=C(\N)NC(=O)N3c4ccccc4Sc4ccccc43)nc(C)c2c1,-1.2%,x,u,i,12.9%,3.0%
COC(=O)Cc1ccc(NC(=S)NCc2cccc(OC)c2)cc1,-0.1%,i,x,i,12.9%[9.22 µM],7.0%
CC1=C2NC(N)=[N+](Cc3ccccc3)CC2n2c(=O)n(-c3ccccc3)c(=O)n2C1 (stereo not drawn),x,i,x,x,x,x
CCN(CC)c1ncnc2c1sc1nc(C)cc(C)c12,0.1%,i,-18.2%,i,22.4µM*,0.0%
N#C/C(=C\c1c(F)cccc1Cl)C(=O)NC1CC1,-2.2%,i,-2.8%,i,12.6µM*,0.5%
C=CCn1c(SCC(=O)Nc2ccc(C(=O)O)cc2)nc2scc(-c3ccccc3)c2c1=O,-2.0%,x,-0.3%,i,-23.9%,-73.4%
SMILES,Mm-Cpn inhibitor,FUS suppressor,ClpP mod,Abeta yeast res,TDP-43 yeast inh,aSyn yeast inh
O=C(Nc1ccc(F)cc1)c1oc2ccccc2c1NC(=O)C1CCCCC1,x,i,-7.8%,i,14.4%,x
O=C(Nc1cccc(Cl)c1)c1cc(S(=O)(=O)N2CCCc3ccccc32)ccc1F,x,i,-21.2%,i,-3.1%,x
C/C(CC(=O)Nc1cccc2c1CCCC2)=N\NC(=O)c1ccccc1N,-1.1%,i,28.2µM*,i,-9.9%,0.4%
COc1ccc([C@H]2CC(=O)C=C(c3ccccc3OC)C2)cc1OC,-1.5%,i,-2.3%,i,20µM*,8.6%
Cc1cc(C)c(C)c(S(=O)(=O)ON2C(=O)c3ccccc3C2=O)c1C,-1.2%,x,u,i,5.62µM*,15.8%
COc1ccc(-c2nc(C#N)c(N3CCN(c4ccccc4)CC3)o2)cc1,-0.2%,i,4.6%,i,0.0%,1.9%
COC(=O)C1=C(C(=O)OC)SC(=C2C(=S)C(C)(C)N(C(=O)C(C)C)c3ccccc32)S1,0.5%,i,12.9%,i,3.16µM*,u
COc1ccc(NC(=O)C2Cc3c(-c4cccc(C(C)=O)c4)ccnc3O2)cc1 (stereo not drawn),x,i,-4.1%,i,22.4µM*,5.4%
CC(Nc1nc(N2CCCCC2)nc2ccccc12)c1ccccc1 (stereo not drawn),-1.0%,i,28.2µM*,i,-5.1%,x
CCOC(=O)N1CCN(CC(=O)Nc2c(C(=O)OC)[nH]c3cc(C)ccc23)CC1,0.2%,i,u,i,9.2%,0.3%
COc1cc2c(cc1OC)-c1cc(NC3CCCCCC3)nc(=O)n1CC2,-0.3%,i,25.1µM*,i,-17.6%,-0.7%
Clc1cccc(Nc2ncnc3c2nc2n3CCCCC2)c1,x,i,-9.6%,i,15.8µM*,x
CC(=O)Nc1ccc(/C=N/OCC(=O)Nc2ccc(C)cc2)cc1,2.1%,i,0.4%,i,-4.3%,-1.7%
O=C(N/N=C/c1cccc([N+](=O)[O-])c1)C1COc2ccccc2O1 (stereo not drawn),u,i,x,i,25.7%,5.9%
O=Cc1c[nH]c2ccccc12,x,x,x,x,x,0.2%
COc1cc2c(C#N)c(N3CCOCC3)nc(N)c2c(N)n1,-4.1%,i,15.8µM*,i,-7.1%,2.0%
Cn1c(SCc2cccc(C(F)(F)F)c2)nnc1-c1ccco1,-1.7%,i,0.7%,i,20µM*,16.9%
COc1cc(OC)c(/C=C/c2cc3c4ccccc4ccc3[n+](C)c2)c(OC)c1,x,x,4.0%,x,x,3.5%
O=C(Nc1nc(-c2cccs2)c(-c2cccs2)s1)C1CCCC1,-2.4%,x,-16.7%,i,14.1µM*,-5.2%
O=C(COc1ccccc1Cl)c1ccc[nH]1,-3.2%,i,x,i,20.1%,9.7%
CSc1nc(N2CCOCC2)c2c3c(sc2n1)CCCC3,-2.4%,u,-4.3%,i,15.8µM*,9.4%
CCOC(=O)c1c(-c2ccccc2)oc2ccc(NS(=O)(=O)c3ccc(C)cc3C)cc12,x,i,4.2%,i,15.2%,x
O=C(COC(=O)c1cc(Cl)ccc1[N+](=O)[O-])Nc1cccc2ccccc12,1.1%,x,-1.4%,i,20µM*,-2.0%
